According to PubChem BioAssay (EPA / NIEHS):
The source made the active and inactive calls. How the source made its calls: active means hit-call score of the fitted dose curve at least 0.9, where 1 is the maximum; inactive means score below 0.9.

Legend:
Conditions in all cases: mRNA level, 48 h; actives raise or lower the signal
[1] = read-out: Broad substrate specificity ATP-binding cassette transporter ABCG2 (Homo sapiens) (UniProt Q9UNQ0); assay: LTEA_HepaRG_ABCG2: Life Technologies and Expression Analysis (LTEA) Assay for ABC Transporter (ABCG2) using HepaRG (AID 2283465)
In short: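 Read-out is ABCG2 mRNA induction or loss quantified by qRT-PCR after 48 h chemical treatment of human HepaRG cells, normalized to three housekeeping genes. Concentrations reached 100 uM top in half-log steps; fitting was bidirectional against 0.5% DMSO.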

[2] = read-out: Peroxisomal acyl-coenzyme A oxidase 1 (ACOX1) gene, ACOX1 (gene 51); assay: LTEA_HepaRG_ACOX1: Life Technologies and Expression Analysis (LTEA) Assay for Peroxisomal acyl-coenzyme A oxidase 1 (ACOX1) gene using HepaRG (AID 2283467)
In short: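 Measured by qRT-PCR against three housekeeping genes: ACOX1 transcript change in human HepaRG cells after 48 h dosing. Concentrations ran up to 100 uM in half-log steps. Curves were fitted bidirectionally relative to 0.5% DMSO.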

[3] = read-out: Alkaline Phosphatase, Placental (ALPP) gene, ALPP (gene 250); assay: LTEA_HepaRG_ALPP: Life Technologies and Expression Analysis (LTEA) Assay for Alkaline Phosphatase, Placental (ALPP) gene using HepaRG (AID 2283468)
In short: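 HepaRG cells plated 48 h, then exposed in duplicate for 48 h in serum-free induction medium to 8-point half-log series from 100 uM in 0.5% DMSO. ALPP mRNA by TaqMan qRT-PCR, normalized to ACTB/GAPDH/POLR2A; bidirectional fit versus DMSO.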

[4] = read-out: Bcl-2 (BAD) gene, BAD (gene 572); assay: LTEA_HepaRG_BAD: Life Technologies and Expression Analysis (LTEA) Assay for Bcl-2 (BAD) gene using HepaRG (AID 2283469)
In short: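 BAD transcript change, measured by qRT-PCR against three housekeeping genes and fitted in both directions relative to 0.5% DMSO, after 48 h chemical treatment of human HepaRG liver cells at concentrations up to 100 uM.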

[5] = read-out: Bcl-2 (BAX) gene, BAX (gene 581); assay: LTEA_HepaRG_BAX: Life Technologies and Expression Analysis (LTEA) Assay for Bcl-2 (BAX) gene using HepaRG (AID 2283470)
In short: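 HepaRG (human liver), 48 h exposure, duplicate wells. 8-pt curve, half-log from 100 uM, 0.5% DMSO. BAX transcript by TaqMan qRT-PCR; ACTB/GAPDH/POLR2A normalization; gain or loss vs DMSO baseline.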

[6] = read-out: adenosine kinase (ADK) gene, ADK (gene 132); assay: LTEA_HepaRG_ADK: Life Technologies and Expression Analysis (LTEA) Assay for adenosine kinase (ADK) gene using HepaRG (AID 2283471)
In short: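 Differentiated HepaRG cells dosed 48 h in serum-free induction medium, 0.5% DMSO vehicle, eight half-log concentrations from 100 uM, in duplicate. ADK mRNA by TaqMan qRT-PCR normalised to ACTB, GAPDH, POLR2A; bidirectional fit versus DMSO.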

[7] = read-out: Alpha-fetoprotein (AFP) gene, AFP (gene 174); assay: LTEA_HepaRG_AFP: Life Technologies and Expression Analysis (LTEA) Assay for Alpha-fetoprotein (AFP) gene using HepaRG (AID 2283472)
In short: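 HepaRG, single lot; 48 h post-plating -> serum-free induction medium; cpd 8-pt, 100 uM top, half-log, 0.5% DMSO, duplicate, 48 h. RNA -> qRT-PCR AFP, norm ACTB/GAPDH/POLR2A. Bidirectional fit vs DMSO.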

BCL2L11 (gene 10018) = assay: LTEA_HepaRG_BCL2L11: Life Technologies and Expression Analysis (LTEA) Assay for Bcl-2 (BCL2L11) gene using HepaRG (AID 2283473)
In short: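 Differentiated human HepaRG cells were exposed 48 h in serum-free induction medium to eight half-log concentrations up to 100 uM in 0.5% DMSO, in duplicate. BCL2L11 mRNA was quantified by TaqMan qRT-PCR, normalized to ACTB, GAPDH and POLR2A; induction or repression fitted versus DMSO.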

[8] = read-out: Apolipoprotein A-V (APOA5) gene, APOA5 (gene 116519); assay: LTEA_HepaRG_APOA5: Life Technologies and Expression Analysis (LTEA) Assay for Apolipoprotein A-V (APOA5) gene using HepaRG (AID 2283474)
In short: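 Differentiated HepaRG cells in serum-free induction medium, exposed 48 h in duplicate to eight half-log concentrations topping at 100 uM (0.5% DMSO). APOA5 mRNA by Fluidigm TaqMan qRT-PCR, normalized to ACTB, GAPDH and POLR2A; bidirectional fit versus DMSO.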

Measured: AC50

Sequence of Broad substrate specificity ATP-binding cassette transporter ABCG2 (Homo sapiens) (Q9UNQ0 whole entry, looked up): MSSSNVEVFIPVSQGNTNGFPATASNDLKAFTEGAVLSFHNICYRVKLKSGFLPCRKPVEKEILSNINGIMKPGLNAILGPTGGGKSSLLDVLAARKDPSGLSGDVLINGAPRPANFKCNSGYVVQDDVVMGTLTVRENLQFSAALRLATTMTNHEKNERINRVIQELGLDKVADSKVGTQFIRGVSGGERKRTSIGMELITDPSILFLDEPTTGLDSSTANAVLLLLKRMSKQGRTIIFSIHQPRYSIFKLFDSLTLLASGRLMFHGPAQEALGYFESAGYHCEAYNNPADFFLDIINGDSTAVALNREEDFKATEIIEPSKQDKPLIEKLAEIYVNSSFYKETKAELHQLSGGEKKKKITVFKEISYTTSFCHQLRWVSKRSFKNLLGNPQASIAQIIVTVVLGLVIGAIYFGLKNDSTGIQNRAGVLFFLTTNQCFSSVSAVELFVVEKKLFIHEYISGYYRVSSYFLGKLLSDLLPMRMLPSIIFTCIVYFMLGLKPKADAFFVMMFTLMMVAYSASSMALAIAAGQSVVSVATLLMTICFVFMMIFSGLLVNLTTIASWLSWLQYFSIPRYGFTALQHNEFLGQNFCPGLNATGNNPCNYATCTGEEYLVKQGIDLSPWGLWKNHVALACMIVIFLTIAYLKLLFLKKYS

COc1c(Cl)ccc(Cl)c1C(=O)O
inactive: all assays above

Oc1ccc(C(c2ccc(O)cc2)C(Cl)(Cl)Cl)cc1
active: [1] 75.4 µM | [2] 85.5 µM | [6] 75.9 µM | [8] 79.7 µM
inactive: [3] | [4] | [7] | BCL2L11 (gene 10018)

CC(=O)[C@H]1CC[C@H]2[C@@H]3CCC4=CC(=O)CC[C@]4(C)[C@H]3CC[C@]12C
inactive: [4]
active: [1] 12.5 µM | [2] 75.8 µM | [3] 30 µM | [6] 88.7 µM | [7] 24.4 µM | BCL2L11 (gene 10018) 12.8 µM | [8] 34 µM

N#CSCSc1nc2ccccc2s1
active: [3] 40.3 µM
not listed: [5]
inactive: all other assays above

CCCCCOC(=O)COc1cc(N2C(=O)C3=C(CCCC3)C2=O)c(F)cc1Cl
not listed: [5]
inactive: all other assays above

c1ccc(Nc2ccccc2)cc1
not listed: [1] | [5]
inactive: all other assays above

S=C([S-])NCCNC(=S)[S-].[Mn+2]
active: [2] 2.64 µM | [6] 0.628 µM | [7] 3.16 µM | [8] 3.64 µM
not listed: [5]
inactive: all other assays above

CC(C)CCCCCCc1ccc(O)cc1
not listed: [5]
inactive: all other assays above

CCSC(=O)N(CC(C)C)CC(C)C
not listed: [5]
inactive: all other assays above

CN(C)C(=O)Nc1ccc(Cl)c(Cl)c1
active: [1] 36.4 µM | [7] 50 µM
not listed: [5]
inactive: all other assays above

CC1(C)C(C=C(Cl)Cl)C1C(=O)OCc1cccc(Oc2ccccc2)c1 (centres undefined)
not listed: [5]
inactive: all other assays above

O=C(c1ccc(O)cc1O)c1ccc(O)cc1O
not listed: [5]
inactive: all other assays above

CCCCCCC(C)OC(=O)COc1nc(F)c(Cl)c(N)c1Cl (centres undefined)
not listed: [5]
inactive: all other assays above

C[C@]12C[C@H](O)[C@H]3[C@@H](CCC4=CC(=O)CC[C@@]43C)[C@@H]1CC[C@@H]2C(=O)CO
active: [1] 50 µM
not listed: [5]
inactive: all other assays above

O=C(c1ccccc1)C1CCCCC1
not listed: [5]
inactive: all other assays above

CCOC(=O)C(C)Oc1ccc(Oc2nc3ccc(Cl)cc3o2)cc1 (centres undefined)
active: [8] 11.5 µM
not listed: [5]
inactive: all other assays above

N[C@@H](Cc1cc(I)c(Oc2ccc(O)c(I)c2)c(I)c1)C(=O)O
active: [1] 70.5 µM | [2] 7.94 µM | [7] 40 µM | [8] 69.9 µM
not listed: [5]
inactive: all other assays above

COC(=O)c1ccc(I)cc1S(=O)(=O)NC(=O)Nc1nc(C)nc(OC)n1
not listed: [5]
inactive: all other assays above

c1ccc2[nH]c(-c3cscn3)nc2c1
active: [1] 9.92 µM
not listed: [5]
inactive: all other assays above

C[C@]12CC[C@@H]3c4ccc(O)cc4C[C@@H](CCCCCCCCCS(=O)CCCC(F)(F)C(F)(F)F)[C@H]3[C@@H]1CC[C@@H]2O (some centres undefined)
inactive: [1] | [3] | [6]
active: [2] 21.1 µM | [4] 0.045 µM | [7] 33.1 µM | BCL2L11 (gene 10018) 0.0755 µM | [8] 50 µM

COC(=O)CSc1cc(N=c2sc(=O)n3n2CCCC3)c(F)cc1Cl
not listed: [5]
inactive: all other assays above

CSC(=O)c1cccc2nnsc12
not listed: [5]
inactive: all other assays above

CC(C)(C)[C@@H](O)[C@@H](Cc1ccc(Cl)cc1)n1cncn1
not listed: [5]
inactive: all other assays above

CCCCC(CC)COC(=O)c1ccccc1C(=O)O (centres undefined)
not listed: [5]
inactive: all other assays above

O=C(O)C1(C(=O)Nc2ccc(Cl)cc2Cl)CC1
active: [1] 78.2 µM | [2] 81.2 µM | [6] 79.4 µM | [7] 65.6 µM | [8] 74.9 µM
inactive: [3] | [4] | BCL2L11 (gene 10018)

CCCCOC(=O)C(C)Oc1ccc(Oc2ccc(C(F)(F)F)cn2)cc1 (centres undefined)
not listed: [5]
inactive: all other assays above

CCCCOCCOCCOCc1cc2c(cc1CCC)OCO2
active: [1] 8.84 µM | [7] 33.3 µM
not listed: [5]
inactive: all other assays above

Cc1nn(C)c(Oc2ccccc2)c1C=NOCc1ccc(C(=O)OC(C)(C)C)cc1
active: [1] 3.96 µM | [2] 1.74 µM | [3] 0.903 µM | [7] 4 µM | BCL2L11 (gene 10018) 2.53 µM | [8] 29.9 µM
inactive: [4] | [6]
